Experimental data published in PubChem BioAssay AID1508600 (Functional Genomics Laboratory (NCATS/FGL), 2020).
The campaign covered roughly 53,000 sequences. About 3,700 (7%) were called active.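 Rule for the calls: active = gene knockdowns whose robust z-score for IL-1 alpha signal is at least 2 or at most -2, so actives lie on both sides; inactive = the rest.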 Shown is part of a subset that was picked to be rich in actives.

Test: Components of the Cytosolic LPS Sensing Pathway: Gene Identification via Genome-wide siRNA Screen;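 note: robust z of the log signal after scaling to non-targeting control siRNA wells of the plate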
Conditions: RAW264.7 macrophages, IL-1a HTRF, actives lie on both sides, screened at 100 nM (by protocol), cells primed 5 h with Pam3CSK4 first
How it was run: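 Using IL-1a HTRF as read-out, the screen measured release from RAW264.7 cells after 48h siRNA knockdown (100 nM), 5 h Pam3CSK4 priming and 24 h cytosolic LipidA. Values were expressed relative to negative-control wells as robust z-scores.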

Sequence | z-score
GGACCUGGUAUCUCUAUAUTT against Rasgrp4 | -0.807 (inactive)
GCCUGUCUCCUCAAUGCUUTT against Gm9903 | -0.319 (inactive)
GGGCUAAUUGUGAACAUUUTT against Slc7a1 | 3.35 (active)
CGAUUAUCGGCCCAGCAAATT against Bmp1 | 1.01 (inactive)
GUUACUGCGUGGACUGUGUTT against C730034F03Rik | -0.0785 (inactive)
GGUUGUUGAAAAGUCUUUATT against Rasa2 | -0.102 (inactive)
CCUACGAGGAUACUUACAATT against Kif18b | 2.81 (active)
GGUGUCUGAGUAAUUCUGGTT against Zscan5b | -1.55 (inactive)
GGAAUAUUUUGCUUGUGUGTT against Dnmt3a | -0.925 (inactive)
GGCAAUGGUUCAGCAGUGGTT against Eef1e1 | -0.564 (inactive)
GGUCAGCAUUUGCUAUGAATT against Tmsb15l | -2.02 (active)
GGGACUCAGAAUCCACACUTT against Olfr1046 | 1.91 (inactive)
GCGUGAGUCCCUAUAUGAATT against Tmem177 | 2.98 (active)
GGAACUCUGUAGACAGAAUTT against Lpin1 | 0.705 (inactive)
GCACACAUCAAGAAACUUGTT against Mxi1 | 0.963 (inactive)
GGUCAUACAUUUGUCAUCATT against Bend7 | -0.336 (inactive)
CCGUGAAAAAAUUAAACAGTT against Slk | 0.338 (inactive)
GGUUUUCCUAAAGUCAACATT against Bfar | -2.24 (active)
GGUGAUGAUGAUGGGCAACTT against Cdkn2a | 2.02 (active)
GCUUAUUCCCAGGAGACCATT against Dmrtc2 | -0.764 (inactive)
GGUCCACUUAGUGGCUUAATT against Atp5pb | -0.227 (inactive)
CGAUGGUGAUUAUCUAAAATT against Tm4sf4 | -0.0694 (inactive)

Sequence | z-score
CCAAGGAGCAUUCUUUGGUTT against 1700024B05Rik | -0.0487 (inactive)
GGAUCAAUUCUAGAAUCAGTT against Runx3 | 0.586 (inactive)
GGAUCGUAGAACACCCUUCTT against Robo2 | -0.00164 (inactive)
CCGGAGCACCAUUAAGGUUTT against Nudt11 | 4.75 (active)
GGACUGAAGGAUGCCUCAATT against Cngb1 | 0.78 (inactive)
GGCUUGAUCUUCGUAGUGGTT against Arf1 | 0.132 (inactive)
GGAUCCGAACAUCCUCAGGTT against Hr | -2.22 (active)
GGAGGAUCUUGAGUUGGAGTT against Nupr1l | 2.32 (active)
GCAACUAUCCACUCUCUGCTT against Emg1 | 0.977 (inactive)
GGAUAAACAGCUGAAGGUGTT against Ccs | 0.762 (inactive)
CCAGGAGGAUACAAUCCCUTT against Rgs3 | -3.38 (active)
GGUGGUGAGCAUCUACUAUTT against Alox5 | 0.565 (inactive)
GUCAGUAUGGAGCGAUGGGTT against Zmiz2 | 0.695 (inactive)
GGGAAUUUUGGAAGAGUCUTT against F630003A18Rik | -3.23 (active)
CCUUCAUUCUCAUUGGCAUTT against Olfr591 | -0.163 (inactive)
GGAUGAUGAGCUGAACUUUTT against Mgrn1 | -0.897 (inactive)
GGGUAUUCUGUGUGUUACUTT against Hsd3b1 | 2.06 (active)
GCACCAUUUGAGUUUUUCUTT against Vmn1r8 | -0.578 (inactive)
GGCGGUGAAGUCUAAGGCATT against H1f5 | 1.54 (inactive)
GGAAACACCAUGAAGAUGATT against Atpif1 | -0.0257 (inactive)
GCUCUUUCUAGCCCUUCCCTT against Spry3 | -0.915 (inactive)
GGAGCUUUCUCAAGAUUCATT against Arid1a | 0.263 (inactive)

Sequence | z-score
GGUUCUAAAACUUAACAAGTT against Brf2 | 2.7 (active)
GGGACUGAAAUCUAUUUUGTT against Zfp217 | 2.16 (active)
CCUACUCAAGAAGCUCAGUTT against Hpse | -2.47 (active)
CCUCGUAUUUAUACUCAGUTT against Gpr18 | 0.3 (inactive)
GGAUGAAGGAAUCCAUGCATT against Pcdhga6 | -0.133 (inactive)
GGACUACCUAUGGUUAAAATT against Nup93 | -1.58 (inactive)
GGCUUUGCUGAAUGUCUCATT against Nrn1l | 0.443 (inactive)
GCUCUAUUUGACCACCUCATT against Gdpd1 | -0.898 (inactive)
CCAGAAUGUCACUGCCAGUTT against Zfy1 | 1.34 (inactive)
GGAUAGUCAUCAACAGAGCTT against Psma7 | -2.42 (active)
GGAAGCAGGGCAGCUUAUUTT against Hbq1a | -2.22 (active)
GGCAUCCAUCAACAACAGGTT against Ahsa1 | -0.925 (inactive)
CCCAAUCAGCAUUUGCUCUTT against H2-M10.3 | 0.104 (inactive)
CGCAAAAACUGGUGUAACCTT against Arhgef1 | -0.958 (inactive)
CCAUUGGUUUUGAGGAUAUTT against Pomp | -1.18 (inactive)
GGUAUUUUUUUCUCAGCCATT against Dhdh | -0.937 (inactive)
GGCUUCCUAUCUGAUUACUTT against Acsl4 | 0.498 (inactive)
GCAUCUCCUGCCAAAGCAGTT against Ms4a2 | -0.381 (inactive)
CCUUCAAGAUAAAUUGACATT against Tango6 | 0.755 (inactive)
GGUAUCAGGUACCAACGACTT against Cpne6 | 0.768 (inactive)
GGACAAAGUGAAUUAUAGCTT against Tmem123 | 1.12 (inactive)
GGCAGGCAACCAAUCAAAUTT against Npepps | 1.29 (inactive)

Sequence | z-score
GGCAUUUGUAAUUCCAGUUTT against Spata33 | 0.456 (inactive)
GGAAUGUCGAAUUGAUUGUTT against Klrb1b | 0.524 (inactive)
GUAAGCAGCAACAGAGGCUTT against Cd70 | -0.558 (inactive)
GGAGCAGGUUACCAGAAAATT against E130114P18Rik | 0.301 (inactive)
GGUGGAAUUGAAGAGUUCATT against Rcor3 | 0.24 (inactive)
GGAAAUUUCAGUCGUAGUATT against Mgat4c | 0.642 (inactive)
GGCUGUAUGUAUAUAGUCCTT against Snrpb | -2.41 (active)
GGAUACCCUGGAGUUUAUATT against Prss42 | 0.941 (inactive)
GGCAGUUCUUAAGUAAUCATT against Fem1al | 0.924 (inactive)
GCAUCCCUUCCGAGAAACATT against Bag6 | 0.916 (inactive)
GGCAACCUGCUGGUAAUCATT against Adrb3 | 3.53 (active)
GGGAAAAUGCGAUUCAUGATT against P2ry14 | -0.774 (inactive)
GGCCUCGAACAGUUUAUUATT against Snx12 | 0.471 (inactive)
GGAACUGAGCCAAGAAGCUTT against Prox2 | -2.16 (active)
GGCUAGAAAGGGUCUCAAATT against Cyp3a25 | -1.48 (inactive)
GGUUGGUCACCUAAUCCAGTT against Aldh2 | 0.523 (inactive)
GCCGUUUACGUUUAUUGUUTT against Cux2 | -0.0356 (inactive)
CGGAUGAGGUUUCUUUUAUTT against Phkb | 0.415 (inactive)
GGCCAAUCAAGAUAGCCACTT against Dnajc1 | 1.12 (inactive)
GCAGCAAUCAGAUCAUGUATT against Platr26 | -0.694 (inactive)
GGUUUCGUACCAUGAAACATT against Stx2 | -0.147 (inactive)
GUGGAAAUGUACUUCUCUGTT against Olfr257 | 0.435 (inactive)

Sequence | z-score
GGAACCACACAUGUGUUAATT against Grik2 | -0.281 (inactive)
GCUAAAACCCGUUACUUCCTT against Gsta4 | 0.669 (inactive)
GGAGUUUGGAACUUCCAACTT against Tcf21 | 2.79 (active)
CCUUAUGUCCCUAAGGCUATT against Mbd3 | -0.109 (inactive)
GGCAGUAUGAGAGGUAUUUTT against Entpd7 | 0.345 (inactive)
GCAGCACAGUACUAUCUCGTT against Ttc4 | -0.339 (inactive)
GGACAUUUUUAUUAGUGGATT against Gtpbp8 | 1.04 (inactive)
GCUACCAUUUGAUCAGUUUTT against Entpd1 | 0.665 (inactive)
GCCUUUCUUCUGUCAAUGATT against Olfr281 | 2.38 (active)
GGCCCAGAAGGUUAUCAUCTT against Ptf1a | 0.606 (inactive)
GGAUGUCACAUGACAGUUUTT against Tmprss4 | 0.563 (inactive)
GGACCAUUAAACUAAAUGGTT against Tpte | -0.592 (inactive)
GGCCUACAUCAUUCACUCCTT against Olfr64 | -0.384 (inactive)
GGCUGUGCUCCUUGUUAGUTT against Olfr1143 | -0.083 (inactive)
GCCACUGGUUCACCAUGCATT against Ugt1a9 | -0.52 (inactive)
GGCUGUAAUUUUGAACAAUTT against Rnf17 | -1.42 (inactive)
GUUUAACUACAACAAUGAGTT against Dcpp1 | 1.23 (inactive)
GGCUGGUACAAAGUUUUAGTT against Mpv17 | 2.55 (active)
GCACAUUCAUAGGAGUACCTT against Vmn1r237 | 0.371 (inactive)
CCGUAUUUGUGCUGUGUCUTT against Olfr275 | -1.53 (inactive)
